Rows were chosen to be rich in hits. Some 2.9% of all compounds tested hit in one or more screens of this group.
PLC-gamma1 inh = PLC-gamma1 enzyme inhibitors, primary screen, biochemical, fluorescence, purified enzyme. hit rate 0.84% among 370,000. inhibition, % at 12.2 µM. AID 720700, 2013. fluorogenic substrate; in the data active means inhibition above about 9.5%
proKLK7 act = proKLK7 zymogen activators, primary screen, biochemical, fluorescence intensity; Kallikrein-7 (Homo sapiens), P49862; purified proKLK7, EDANS-DABCYL substrate fluorescence; 100% is mature enzyme control, 0% vehicle; activation, % at 7 µM; hit rate 0.9% among 370,000;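 active means activation above the mean of all tested compounds plus 3 SD, computed per campaign excluding outliers beyond control limits, cut at about 13% in these data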
ADAM17 inh = ADAM17 inhibitors, primary screen, biochemical, QFRET; Disintegrin and metalloproteinase domain-containing protein 17 (Homo sapiens), P78536; recombinant ADAM17, EDANS/DABCYL FRET peptide cleavage; inhibition, % at 6.95 µM; hit rate 0.83% among 370,000; AID 720648, 2013;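 active means inhibition above the mean of compounds lying between control limits plus 3 SD, set per campaign, cut at about 8.5% in these data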;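 further: 0% = DMSO-only wells as the low control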
PLCb3 inh = human PLC-beta3 inhibitors, primary screen, biochemical, fluorescence | AID 720704, 2013 | Purified PLC-beta3, fluorogenic substrate | inhibition, % at 12.2 µM | 1-phosphatidylinositol 4,5-bisphosphate phosphodiesterase beta-3 (Homo sapiens), Q01970 | hit rate 0.18% among 370,000; in the data active means inhibition above about 11%;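 further: 0% = median of compound wells on plate and 100% = full blocker control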
ADAM10 inh = human ADAM10 inhibitors, primary screen, biochemical, QFRET, HTS; recombinant ADAM10, EDANS/DABCYL FRET peptide cleavage, 3 h; Disintegrin and metalloproteinase domain-containing protein 10 (Homo sapiens), O14672; inhibition, % at 7 µM; AID 720582, 2013; hit rate 0.62% among 370,000;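 active means inhibition above a per-campaign cutoff equal to the mean of compounds falling between control-based bounds plus 3 SD, cut at about 20% in these data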;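 further: 0% = DMSO wells while the 100% control is not disclosed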
Target sequence (O14672 214-748 limits assumed): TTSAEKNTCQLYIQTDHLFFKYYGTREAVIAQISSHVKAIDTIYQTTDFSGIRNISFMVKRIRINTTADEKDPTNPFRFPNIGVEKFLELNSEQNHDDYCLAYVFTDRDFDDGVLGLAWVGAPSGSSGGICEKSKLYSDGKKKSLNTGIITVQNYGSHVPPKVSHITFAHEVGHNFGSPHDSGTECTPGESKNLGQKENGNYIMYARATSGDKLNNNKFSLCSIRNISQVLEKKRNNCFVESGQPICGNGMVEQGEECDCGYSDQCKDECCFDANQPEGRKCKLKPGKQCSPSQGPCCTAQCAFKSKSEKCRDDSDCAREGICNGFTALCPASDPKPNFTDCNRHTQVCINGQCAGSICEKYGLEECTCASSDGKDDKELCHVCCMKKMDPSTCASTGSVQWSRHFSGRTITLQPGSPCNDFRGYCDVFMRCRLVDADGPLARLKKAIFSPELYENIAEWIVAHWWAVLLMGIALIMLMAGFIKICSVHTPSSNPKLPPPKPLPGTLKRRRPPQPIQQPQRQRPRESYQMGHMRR
proKLK7 act conf = proKLK7 zymogen activators, confirmation, biochemical, fluorescence intensity, triplicate. activation, % at 7 µM. AID 686949, 2013. purified proKLK7, EDANS-DABCYL substrate fluorescence; scaled: vehicle 0, mature enzyme 100. hit rate 68% among 3,200. shares compounds with proKLK7 act;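 active means activation, as change over the incubation, above the mean of all tested compounds plus 3 SD, cut at about 13% in these data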
EDANS interfere = EDANS-DABCYL substrate optical interference, artefact control for kallikrein-7 zymogen activator project, biochemical, fluorescence intensity, high throughput | shares compounds with proKLK7 act | activation, % at 7 µM | AID 686952, 2013 | hit rate 80% among 3,200 | no enzyme, 4 h; solvent 0%, active enzyme control 100%;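 active means activation above the all-compound mean plus 3 SD, ignoring values outside control-based bounds, cut at about 4.8% in these data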;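 further: value is the 4 h activation minus the activation read at time zero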
* = called active by the depositor; i = inactive; / = not tested or not shown.

SMILES | PLC-gamma1 inh | proKLK7 act | ADAM17 inh | PLCb3 inh | ADAM10 inh | proKLK7 act conf | EDANS interfere
COCCCNC(=O)c1cc2cc3cc(OC)ccc3nc2o1 | -476.3 | 22.8* | -343.2 | i | i | 23.4* | 28.5*
Nc1nc(N)c2nc(-c3ccccc3)c(N)nc2n1 | i | 59.8* | i | i | i | 67.0* | 73.7*
N=c1c(C(=O)NCC2CCCO2)cc2c(=O)n3ccccc3nc2n1Cc1ccccc1 (stereo not given) | i | 118.0* | i | i | i | 23.7* | 22.8*
Cc1ccc2nc(N3CCN(C(=O)CCCC(=O)O)CC3)nc(-c3ccccc3)c2c1 | -408.4 | 2.5 | -109.4 | i | -257.2 | / | /
O=C(NCCc1c[nH]c2ccccc12)OCc1cn(-c2cccc(C(F)(F)F)c2)nn1 | -4.0 | -0.3 | 4.4 | -4.8 | 5.2 | / | /
CCOc1ccc(C(=O)NCCO)cc1 | -3.0 | -1.1 | -2.1 | 0.6 | -2.3 | / | /
CCCCCCCCCCOC(=O)Cn1c(COc2cccc(C)c2)[n+](C)c2ccccc21 | 4.6 | -0.1 | 2.5 | -0.5 | -0.6 | / | /
CCN1c2ccccc2-c2nc3ccccc3n2C1c1ccco1 (stereo not given) | i | 27.1* | i | i | i | -9.2 | -13.0
CCOC(CCNC(=O)c1cc(-c2cccs2)nc2ccccc12)OCC | i | 32.2* | i | i | i | 9.2 | 9.8*
COc1ccc(OCCCN2CCC(C(O)(c3ccccc3)c3ccccc3)CC2)cc1 | 4.7 | 0.2 | 0.2 | 4.3 | 3.0 | / | /
CCOc1ccc(S(=O)(=O)N2CCN(C(=O)c3ccc(C)c(S(=O)(=O)N4CCOCC4)c3)CC2)cc1 | 2.4 | 0.6 | 1.4 | -3.5 | -9.0 | / | /
CCOC(=O)COc1ccc2c(c1)C(=O)CC(C)(C)O2 | i | 18.5* | -423.2 | i | i | 66.5* | 67.0*
CCOC(=O)N/N=C/c1ccc(C)o1 | 0.1 | 0.1 | 3.4 | 2.0 | 8.3 | / | /
O=C(O)c1cc(-c2ccco2)nc2ccccc12 | -486.9 | 20.7* | i | i | i | 16.2* | 16.0*
C=CCC[C@@H](CCCCC)OC(=O)/C=C/[C@H](O)[C@@H](O)C[C@@H](O)CC=C | -0.6 | -0.2 | 2.5 | 4.4 | 1.3 | / | /
COc1cccc(C2C(C#N)=C(C)NC3=C2C(=O)CC(C)(C)C3)c1 (stereo not given) | i | 25.1* | i | i | i | 17.6* | 34.1*
O=C(O)c1cccc(CN2C(=O)SC(Nc3cccc4ccccc34)C2=O)c1 (stereo not given) | -24.2 | 60.0* | -30.9 | -34.6 | -95.4 | 61.8* | 69.3*
C=CCN(Cc1ccc2c(c1)OCO2)C(C#Cc1ccccc1)c1ccccc1C(F)(F)F (stereo not given) | -3.3 | 0.4 | -5.2 | -2.9 | -7.8 | / | /
CC(C)CCNC(=O)[C@H]1COC(O)([C@H](Cc2ccccc2)NC(=O)[C@@H](NC(=O)OCc2ccccc2)C(C)C)CN1C (stereo not given in full) | -1.0 | / | 1.7 | -1.6 | -2.8 | / | /
COc1cc(OC)cc(C(=O)NCC2CCN(C(=O)C(=O)c3cc4ccccc4o3)CC2)c1 | -2.8 | 1.3 | -0.4 | 3.7 | 4.9 | / | /
CCOC(=O)CC[C@@H]1CC[C@]2(CCCN(C(=O)c3cccnc3)C2)O1 | 3.1 | 0.3 | 0.8 | 4.5 | 3.6 | / | /
COc1ccc(C2=NC(C)(C)Cc3cc(OC)c(OC)cc32)cc1 | -303.9 | 22.5* | -10.1 | -437.6 | -16.7 | 8.7 | 7.1*
Cc1ccc(S(=O)(=O)N2CCC(C(=O)NCCN3CCOCC3)CC2)cc1C | -1.3 | -0.4 | -6.7 | -8.7 | -12.6 | / | /
COc1ccc(OC)c(NC(=O)Cc2csc(NC(=O)Nc3ccccc3OC)n2)c1 | 0.8 | 0.4 | 3.5 | -6.8 | 4.6 | / | /
CC(C)[C@H](NC(=O)c1ccccc1F)C(=O)OCC(=O)NC1CC1 | 3.8 | 0.0 | -4.8 | -0.2 | -10.2 | / | /
SMILES | PLC-gamma1 inh | proKLK7 act | ADAM17 inh | PLCb3 inh | ADAM10 inh | proKLK7 act conf | EDANS interfere
S=c1[nH]nc(-c2cc(-c3ccccc3)n[nH]2)n1N=Cc1c[nH]c2ccccc12 | -0.5 | 0.3 | 3.6 | -1.6 | 7.3 | / | /
CC(=O)Oc1ccc2c(C)cc(=O)oc2c1 | i | 60.2* | i | i | i | 540.0* | 531.4*
CC(=O)Nc1nc2n(n1)C(c1ccc(F)cc1)C=C(c1ccccc1)N2 (stereo not given) | i | 22.4* | -85.8 | i | -250.2 | -23.1 | 0.3
CCCn1c(NC(=O)c2ccccc2)nc(Cc2ccccc2)c1Cc1ccccc1 | -8.2 | -2.6 | 2.4 | -16.5 | -2.2 | / | /
Cn1c(=O)c2[nH]c(-c3ccccc3)c(O)c2n(C)c1=O | -84.6 | 17.3* | -5.4 | -106.7 | -20.2 | 40.8* | 39.6*
COc1cccc2[nH]c3c(N4CCC(C(N)=O)CC4)ncnc3c12 | -456.5 | 25.3* | i | -486.1 | i | 46.6* | 42.9*
CN(C)[C@@H]1CCN(c2cccc3c2S(=O)(=O)N2CC[C@@H](C2)O3)C1 | -2.1 | -0.4 | -4.4 | -2.5 | -7.5 | / | /
O=c1oc2cc(O)ccc2c2oc3cc(O)ccc3c12 | i | 71.6* | i | i | i | 62.0* | 71.8*
O=C(O)c1cc2cccc(S(=O)(=O)N3CCOCC3)c2cc1O | i | 13.8* | -35.0 | i | -90.4 | 70.0* | 71.5*
CCCCN(CC)CCCNC(=O)c1cc2c(=O)[nH]c3ccccc3c2s1 | -148.4 | 14.7* | -209.6 | -182.7 | i | 8.8 | 6.2*
CC(=O)Oc1ccc2cc(-c3ccccc3)c(=O)oc2c1 | i | 216.1* | i | i | i | 564.9* | 570.3*
CC(C)(C)CC(C)(C)Nc1c(-c2ccc(O)cc2)nc2cnccn12 | i | 39.3* | i | i | i | -118.1 | -104.3
COc1ccc(/C=C/C(=O)c2ccccc2)cc1COc1ccccc1F | -1.5 | 263.4* | -0.8 | -2.8 | 0.1 | -17.0 | 80.2*
COc1cc2ccc(=O)oc2cc1O | i | 95.0* | i | i | i | 76.7* | 83.1*
C/C(C=NNC(=O)CSc1nnc(-c2ccc(Cl)cc2)n1-c1ccc(C)cc1)=C\c1ccccc1 | 3.7 | 0.1 | 1.9 | 7.0 | 4.5 | / | /
COC(=O)c1ccc(NC2CC(=O)N(c3ccccc3C)C2=O)cc1 (stereo not given) | 4.6 | 0.8 | -5.0 | 1.0 | -5.3 | / | /
